Among the data in PubChem BioAssay AID1244 (Sanford-Burnham Center for Chemical Genomics, 2008) are EC50 values, retold here.

A short description of the assay: Bcl-B/Bim-BH3 peptide binding displacement, dose response, counter-screen for TR3-derived Bcl-B inhibitor project, biochemical, fluorescence polarization (AID 1244). Conditions: Bcl-B/FITC-Bim-BH3 peptide binding. (In general: The purpose of a counterscreen is to sort out artefacts and off-target activity.)

A number with no mark means an inactive call. Calls of active or inactive are those of the source. How the calls were made is not given here.

One may read the EC50 as the concentration needed to bring the measured effect to its halfway point.

On to `Cc1cc(C)nc(/N=C(/N)Nc2cccc(N)c2)n1`, for which the EC50 was over 25 µM. `Cc1ccc(C)n1-c1ccc(Br)cc1C(=O)O`: the EC50 is 0.48 µM (active).
